Bioassay records (PubChem)
An excerpt weighted towards active compounds, which were near 2.1% of everything screened.
EP2 mod – EP2 receptor modulators, cAMP readout, primary screen, cell-based, HTRF cAMP, PGE2 stimulation. Prostaglandin E2 receptor EP2 subtype (Homo sapiens), P43116. EP2-expressing cells, cAMP HTRF FRET, PGE2 co-stimulation. induction, % at 25 µM. hit rate 0.83% among 260,000;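 active = compounds whose cAMP rise, as percent of the full-agonist control response, exceeds 60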;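 note: rat C6 glioma line stably carrying human EP2 under a CMV promoter; the protocol text gives 20 µM as final concentration; 100% = response of wells given 1 µM PGE2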
CHT PAM – CHT positive allosteric modulators, primary screen, cell-based, membrane potential dye, choline EC20. B-score at 10 µM. CHT-expressing cells; hits give high values; LV-AA mutant CHT in HEK293 cells. AID 488977, 2010. hit rate 0.49% among 310,000;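 active = initial fluorescence not abnormally high and integrated response B-score, plate-corrected, over 3 SD above library mean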
EP2 antag – human EP2 receptor antagonists, primary screen, TR-FRET cAMP, C6 glioma cells. AID 1422, 2008. Prostaglandin E2 receptor EP2 subtype (Homo sapiens), P43116. hit rate 0.52% among 260,000. C6 glioma cells expressing human EP2; cells stimulated with saturating PGE2. inhibition, % at 25 µM;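 active = percent inhibition above 40 after rounding to a whole number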;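 note: rat C6 glioma host cells with rolipram phosphodiesterase inhibitor present; the protocol text gives 20 µM as final concentration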
CHT block – inhibitors of human choline transporter CHT; B-score at 10 µM; CHT-expressing cells, membrane potential dye, choline response; hits give low values; High affinity choline transporter 1 (Homo sapiens), Q9GZV3; hit rate 0.86% among 310,000;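 active = B-score over 3 SD under the library average, and starting fluorescence ratio not unusually high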;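 note: choline stimulus applied at its EC90 after an EC20 pre-addition; B-score computed on integrated fluorescence ratio after choline addition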
CHT activ conf – CHT activators, confirmation, cell-based, membrane potential dye, duplicate | shares compounds with CHT PAM | CHT-expressing cells, membrane potential dye fluorescence (FDSS); % of choline EC20–EC90 response window; HEK293 expressing CHT LV-AA mutant; choline added at its EC20 | activation, % at 10 µM | hit rate 91% among 2,500 | AID 504833, 2011;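 active = primary screen active, with duplicate mean activation above negative control mean plus 3 SD, cut at about 11% in these data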
HEK293 MP dye – membrane potential response in parental HEK293 cells, counter-screen for CHT activator project, cell-based, membrane potential dye. AID 623908, 2012. hit rate 62% among 2,500. ratio readout change at 10 µM, hits read low. membrane potential dye fluorescence (FDSS); measured after EC20 choline addition. shares compounds with CHT PAM;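 active = duplicate-averaged ratio beyond 3 SD from buffer wells, up or down, though filed actives are nearly all decreases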
The depositor's hits bear a star; i = inactive; . = no result shown.

SMILES | EP2 mod | CHT PAM | EP2 antag | CHT block | CHT activ conf | HEK293 MP dye
O=C(Nc1cccc(F)c1)C1COc2ccccc2O1 (stereo unspecified) | -46 | . | 6 | . | . | .
COc1ccc(-c2ccc(-c3noc(-c4ccccc4C)n3)c(OC)n2)cc1 | 1 | i | 10 | i | . | .
CS(=O)(=O)N1CCN(c2ccc([N+](=O)[O-])c(NCCN3CCOCC3)c2)CC1 | 8 | i | . | i | 32* | -40*
CC(C)Sc1nc(N)c2c3c(sc2n1)CN(C)CC3 | -27 | i | . | i | 31* | -44*
CC(=O)Nc1ccc(NC(=O)C2CCCN(S(=O)(=O)c3ccc(F)cc3)C2)cc1 (stereo unspecified) | -32 | . | 10 | . | . | .
Cn1c(=O)c2c(nc(N3CCOCC3)n2CCCNC2=NCCC2)n(C)c1=O | 21 | 8.8* | 15 | i | 54* | -56*
O=C(Nc1ccc2ccccc2c1)C(c1ccccc1)C1CCCC1 (stereo unspecified) | 24 | i | 2 | i | 24* | i
CCOC(=O)C1(Cc2ccccc2)CCN(CC2CC=CCC2)CC1 (stereo unspecified) | -23 | i | 12 | i | 2 | i
COc1ccc(C2(NCc3ccc(OC)c(CN4CCOCC4)c3)CC2)cc1 | -23 | . | 8 | . | . | .
COc1ccc(Br)cc1CN(C)CC(=O)Nc1c(Cl)cccc1Cl | 39 | i | 5 | i | 7 | i
Cc1cc(Nc2ncc(Cl)cc2Cl)n(-c2ccccc2C)n1 | 42 | 8.8* | 8 | i | 42* | i
O=C1c2cnc3ncnn3c2CC2c3ccccc3CCN12 (stereo unspecified) | -15 | i | 1 | i | 21* | -27*
CCC(O)(CC)C(=O)N/N=C/c1cc(Br)cc(Br)c1O | -32 | i | 10 | i | 14* | i
CCc1ccc(-c2ccc(C#N)cc2)nc1 | -8 | . | 12 | . | . | .
O=C(CSc1ncnc2c1oc1ccccc12)Nc1ccc2c(c1)OCCO2 | 21 | i | 6 | i | . | .
CSc1ccc(-c2sc(Nc3ccccc3)n[n+]2-c2ccc(F)cc2)cc1 | . | i | . | i | . | .
O=c1[nH]c(=O)c2cc(S(=O)(=O)NC(c3ccccc3)c3ccccc3)ccc2[nH]1 | -18 | . | 8 | . | . | .
O=C(c1ccc(Br)cc1)N1CCCC(c2nc(-c3cccs3)no2)C1 (stereo unspecified) | -54 | i | 16 | i | . | .
